# Assay results as given in PubChem BioAssay AID588689 (Southern Research Specialized Biocontainment Screening …, 2011).
# Screen size: about 340,000 compounds; about 1,000 (0.29%) were called active. Rule as the data show it: inconclusive = inhibition above about 29% without an active follow-up result; inactive = below that. These entries were drawn from the full list. Measured potencies and affinities stand elsewhere.
# Biological target: Genome polyprotein (Dengue virus type 2 (strain 16681-PDK53)) (UniProt P29991)
# Assay: Dengue-2 NS5 methyltransferase inhibitors, primary screen, biochemical, confirmation dose response (AID 588689)
# Details: Dengue-2 NS5 methyltransferase capping enzyme assay, at 25 µM, stronger effect = higher value
# [1] = measured here: pilot screen replicate inhibition
# Chain of Genome polyprotein (Dengue virus type 2 (strain 16681-PDK53)) (P29991 whole entry, looked up): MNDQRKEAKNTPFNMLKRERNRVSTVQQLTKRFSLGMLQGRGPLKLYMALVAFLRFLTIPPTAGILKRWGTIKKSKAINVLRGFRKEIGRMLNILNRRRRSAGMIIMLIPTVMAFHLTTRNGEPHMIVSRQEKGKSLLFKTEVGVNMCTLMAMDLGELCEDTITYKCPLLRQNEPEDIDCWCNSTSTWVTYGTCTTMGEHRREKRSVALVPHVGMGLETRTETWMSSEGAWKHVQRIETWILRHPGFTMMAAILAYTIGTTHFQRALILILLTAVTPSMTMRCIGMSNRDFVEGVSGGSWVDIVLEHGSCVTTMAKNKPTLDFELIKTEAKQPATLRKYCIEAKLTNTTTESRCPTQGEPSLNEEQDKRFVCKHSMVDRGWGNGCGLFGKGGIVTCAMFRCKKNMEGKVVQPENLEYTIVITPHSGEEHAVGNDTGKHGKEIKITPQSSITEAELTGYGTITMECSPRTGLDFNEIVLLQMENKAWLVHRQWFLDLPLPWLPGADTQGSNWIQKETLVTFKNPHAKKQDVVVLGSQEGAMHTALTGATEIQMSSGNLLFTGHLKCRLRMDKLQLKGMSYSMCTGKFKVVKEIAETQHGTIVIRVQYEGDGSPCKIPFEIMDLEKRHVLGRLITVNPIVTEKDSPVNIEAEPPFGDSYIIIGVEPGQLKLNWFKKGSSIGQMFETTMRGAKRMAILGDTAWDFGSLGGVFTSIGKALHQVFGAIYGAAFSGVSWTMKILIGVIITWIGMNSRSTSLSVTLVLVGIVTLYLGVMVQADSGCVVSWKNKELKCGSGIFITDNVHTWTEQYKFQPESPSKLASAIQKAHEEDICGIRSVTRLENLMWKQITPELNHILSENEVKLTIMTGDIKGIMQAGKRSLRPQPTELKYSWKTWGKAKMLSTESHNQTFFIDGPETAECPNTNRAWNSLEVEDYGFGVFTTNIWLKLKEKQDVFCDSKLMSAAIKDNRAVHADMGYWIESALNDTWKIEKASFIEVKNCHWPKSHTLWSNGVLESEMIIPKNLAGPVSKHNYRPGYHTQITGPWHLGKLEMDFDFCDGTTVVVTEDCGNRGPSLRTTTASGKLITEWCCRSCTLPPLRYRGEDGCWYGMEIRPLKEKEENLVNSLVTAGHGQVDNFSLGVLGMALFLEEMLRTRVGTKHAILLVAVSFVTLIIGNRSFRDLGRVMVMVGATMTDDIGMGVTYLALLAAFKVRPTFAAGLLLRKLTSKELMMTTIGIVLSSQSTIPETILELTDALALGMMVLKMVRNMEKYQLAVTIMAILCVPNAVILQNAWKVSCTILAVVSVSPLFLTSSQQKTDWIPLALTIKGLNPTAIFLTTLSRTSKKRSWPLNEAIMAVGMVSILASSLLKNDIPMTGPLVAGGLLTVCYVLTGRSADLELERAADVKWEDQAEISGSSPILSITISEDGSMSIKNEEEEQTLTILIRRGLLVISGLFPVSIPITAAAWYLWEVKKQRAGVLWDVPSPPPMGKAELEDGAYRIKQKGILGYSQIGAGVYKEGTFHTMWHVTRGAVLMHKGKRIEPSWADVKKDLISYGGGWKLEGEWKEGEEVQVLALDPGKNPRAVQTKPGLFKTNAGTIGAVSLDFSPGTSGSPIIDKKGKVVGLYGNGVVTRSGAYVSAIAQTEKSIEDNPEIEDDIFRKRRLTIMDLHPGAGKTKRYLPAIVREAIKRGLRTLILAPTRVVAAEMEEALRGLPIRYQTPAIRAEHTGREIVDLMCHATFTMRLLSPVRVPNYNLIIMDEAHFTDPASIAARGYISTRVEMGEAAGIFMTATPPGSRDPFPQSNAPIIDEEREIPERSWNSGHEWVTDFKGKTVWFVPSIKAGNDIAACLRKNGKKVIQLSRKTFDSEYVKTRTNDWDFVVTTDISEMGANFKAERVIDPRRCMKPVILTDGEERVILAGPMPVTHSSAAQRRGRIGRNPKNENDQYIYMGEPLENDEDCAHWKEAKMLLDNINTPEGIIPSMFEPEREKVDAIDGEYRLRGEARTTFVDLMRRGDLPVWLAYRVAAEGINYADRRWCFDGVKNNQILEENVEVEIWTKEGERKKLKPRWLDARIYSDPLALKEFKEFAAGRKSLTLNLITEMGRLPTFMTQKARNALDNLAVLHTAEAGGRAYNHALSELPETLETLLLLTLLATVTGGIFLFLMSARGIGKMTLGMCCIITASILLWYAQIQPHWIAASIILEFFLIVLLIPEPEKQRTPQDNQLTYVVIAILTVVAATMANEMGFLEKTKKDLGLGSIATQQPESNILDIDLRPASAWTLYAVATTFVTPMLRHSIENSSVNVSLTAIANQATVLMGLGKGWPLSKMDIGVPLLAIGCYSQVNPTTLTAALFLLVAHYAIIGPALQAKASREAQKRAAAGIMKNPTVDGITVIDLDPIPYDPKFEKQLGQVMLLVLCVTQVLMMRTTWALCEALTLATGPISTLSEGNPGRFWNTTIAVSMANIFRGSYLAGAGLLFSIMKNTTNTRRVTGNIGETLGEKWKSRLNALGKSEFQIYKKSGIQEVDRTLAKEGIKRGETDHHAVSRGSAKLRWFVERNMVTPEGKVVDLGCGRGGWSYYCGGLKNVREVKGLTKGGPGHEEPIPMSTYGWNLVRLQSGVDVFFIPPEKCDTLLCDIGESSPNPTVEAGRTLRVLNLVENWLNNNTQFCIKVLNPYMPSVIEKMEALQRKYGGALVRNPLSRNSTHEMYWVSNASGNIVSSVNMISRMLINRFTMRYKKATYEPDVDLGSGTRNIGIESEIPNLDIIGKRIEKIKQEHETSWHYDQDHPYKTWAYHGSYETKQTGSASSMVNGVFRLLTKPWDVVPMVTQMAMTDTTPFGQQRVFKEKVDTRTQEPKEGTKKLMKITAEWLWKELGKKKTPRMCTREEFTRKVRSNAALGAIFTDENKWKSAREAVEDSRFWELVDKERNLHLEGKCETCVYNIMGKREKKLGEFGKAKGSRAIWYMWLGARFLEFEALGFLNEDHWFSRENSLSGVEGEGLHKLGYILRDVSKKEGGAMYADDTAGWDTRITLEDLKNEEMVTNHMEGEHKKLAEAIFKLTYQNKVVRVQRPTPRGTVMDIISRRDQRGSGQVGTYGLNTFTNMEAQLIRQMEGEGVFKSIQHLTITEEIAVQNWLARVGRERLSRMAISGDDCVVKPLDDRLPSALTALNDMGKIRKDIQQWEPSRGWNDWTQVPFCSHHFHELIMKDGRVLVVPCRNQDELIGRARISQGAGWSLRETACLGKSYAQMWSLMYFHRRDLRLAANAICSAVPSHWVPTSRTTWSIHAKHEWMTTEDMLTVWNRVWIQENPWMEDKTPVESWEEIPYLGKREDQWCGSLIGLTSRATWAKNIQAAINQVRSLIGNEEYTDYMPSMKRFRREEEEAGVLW
Compound,inhibition,inhibition [1]
Cc1c(OC(C)C(=O)NCC(O)c2ccccc2)ccc2c3c(c(=O)oc12)CCCC3 (configuration not stated),2.62% (inactive),–
CC(C)N1CCc2c(sc(NC(=O)c3ccc([N+](=O)[O-])o3)c2C(N)=O)C1,-6.69% (inactive),–
CN1CCc2c(sc(NC(=O)c3ccc([N+](=O)[O-])o3)c2C(N)=O)C1,6.69% (inactive),–
COc1ccc(C(CNC(=O)c2ccc(-c3ccccc3Cl)o2)N2CCCC2)cc1 (configuration not stated),1.14% (inactive),–
NS(=O)(=O)c1ccc(CCNC(=O)Nc2ccc(Cl)c(Cl)c2)cc1,-1.37% (inactive),–
CCc1c(C(=O)N2CCOCC2)csc1C,-2.41% (inactive),–
O=C(c1ccccc1)c1cn[nH]c1-c1ccccc1O,-2.78% (inactive),–
Cc1nc(COC(=O)c2ccc(CO)cc2)cs1,-2.35% (inactive),–
COc1ccc(C(=O)OCc2csc(C)n2)c(O)c1,-2.19% (inactive),–
CCCCCc1cc(OC)cc2c1C(=O)OC(C)(C)O2,1.32% (inactive),-1.23%
COc1ccc(OC)c(C(=O)CCCCC(=O)c2cc(OC)ccc2OC)c1,2.88% (inactive),–
CCCCc1c(C(=O)O)cc(OC)cc1C(=O)O,5.73% (inactive),–
COc1ccc(OC)c(C(=O)CCCC(=O)c2cc(OC)ccc2OC)c1,5.23% (inactive),–
Cc1nc2c([nH]1)C1(CCN(Cc3ccccc3)CC1)C(C#N)=C(N)O2,12.1% (inactive),–
O=C(c1ccncc1)N(Cc1cc2ccccc2[nH]c1=O)C1CCCCC1,-1.6% (inactive),–
Cc1ccc(NS(=O)(=O)c2ccccc2)c(NS(=O)(=O)c2ccccc2)c1,13.2% (inactive),–
COc1ccc(S(=O)(=O)NC2CC3CCC2C3)cc1 (configuration not stated),-4.66% (inactive),–
COc1cccc(-c2coc3c(C)c4oc(=O)c(CC(=O)O)c(C)c4cc23)c1,1.96% (inactive),–
Cc1c(CCC(=O)O)c(=O)oc2cc3occ(-c4ccc(Br)cc4)c3cc12,17.7% (inactive),–
COc1ccc(-c2coc3c(C)c4oc(=O)c(CCC(=O)O)c(C)c4cc23)cc1,11.8% (inactive),–
Cc1c(CC(=O)O)c(=O)oc2c(C)c3occ(-c4ccc(Br)cc4)c3cc12,26.1% (inactive),–
Cc1c(CCC(=O)O)c(=O)oc2cc3occ(-c4ccc(Cl)cc4)c3cc12,18.3% (inactive),–
Cc1c(CC(=O)O)c(=O)oc2c(C)c(OCc3ccc(F)cc3Cl)ccc12,1.96% (inactive),–

Compound,inhibition,inhibition [1]
COc1ccccc1COc1ccc2c(C)c(CCC(=O)O)c(=O)oc2c1C,7.18% (inactive),–
COc1cccc(-c2coc3cc4oc(=O)c(CCC(=O)O)c(C)c4cc23)c1,9.7% (inactive),–
CCC[C@@H](CN1CCC[C@H]1CN1C(N)=NC[C@@H]1Cc1ccccc1)N1C[C@@H]([C@H](C)CC)N(CCc2ccc(Cl)c(Cl)c2)C1=N,-10.2% (inactive),–
COc1ccc(-n2c(=O)cc(N3CC(C)OC(C)C3)[nH]c2=O)cc1 (configuration not stated),-3.21% (inactive),–
N#Cc1ccc(OCc2nnc3n2CCCCC3)cc1,-1.53% (inactive),–
CCOCCn1c(CN2CCN(C(c3ccccc3)c3ccccc3)CC2)nc2c1c(=O)n(C)c(=O)n2C,-5.88% (inactive),–
COc1ccc(NC(=O)Nc2ccc3c(c2)CCC3)cc1,1.61% (inactive),–
Cc1ccc(Sc2cc(NCCCO)c([N+](=O)[O-])c3nonc23)cc1,16.2% (inactive),–
CCC(=O)OCCNc1cc(Sc2nc3ccccc3[nH]2)c2nonc2c1[N+](=O)[O-],29.8% (inactive),–
Cc1nnc(Sc2cc(NCCO)c([N+](=O)[O-])c3nonc23)s1,1.46% (inactive),–
CCCC(=O)OCCNc1cc(Sc2nc3ccccc3[nH]2)c2nonc2c1[N+](=O)[O-],20.4% (inactive),–
CN(CCO)c1cc(Sc2nc3ccccc3s2)c2nonc2c1[N+](=O)[O-],48.2% (inactive),–
Cc1nnc(Sc2cc(NCCCO)c([N+](=O)[O-])c3nonc23)s1,18.5% (inactive),–
C[C@@H]1CC=C[C@@H]2[C@H]1C(=O)N(Cc1ccccc1)[C@H]2c1cccc(C#Cc2ccccc2)c1,-4.3% (inactive),-5.45%
CC(C)=CCC(C)(C)C1OCCN1C(=O)c1ccccc1 (configuration not stated),-7.18% (inactive),–
Cc1cc(Br)ccc1NC(=O)CN(C)C(=O)C1CCN(C(=O)c2ccc(Cl)cc2)CC1,-3.75% (inactive),–
O=C1OC(c2ccccc2)c2ccc3ccccc3c21 (configuration not stated),-10.9% (inactive),–
CCOc1ccc2c(C)c(Cl)c(=O)oc2c1,-0.69% (inactive),–
OCCN1CCN(c2cc(-c3ccccc3)c3ccccc3n2)CC1,-4.36% (inactive),–
Cc1ccc(NC(=O)COC(=O)c2c(C)nn(-c3ccccc3)c2C)cc1,7.29% (inactive),–
Cc1ccc(/C=C2\SC(=S)N(CCC(=O)NNS(=O)(=O)c3ccc(C)cc3)C2=O)cc1,-5.09% (inactive),–
CC(=O)NN1C(=O)/C(=C\c2ccccc2)SC1=S,-3.17% (inactive),–
C=CCOc1ccc(/C=C2\SC(=S)N(N3CCOCC3)C2=O)cc1,-7.66% (inactive),–

Compound,inhibition,inhibition [1]
COc1cccc(-n2nnnc2SCC(=O)NCc2ccco2)c1,-6.77% (inactive),–
O=C(NCCc1c[nH]c2ccccc12)c1ccco1,-0.82% (inactive),–
O=C(CNC(=O)C(c1ccccc1)c1ccccc1)N/N=C\c1ccc(C(=O)O)cc1,0% (inactive),–
Cc1ccc(S(=O)(=O)N2CCN(S(=O)(=O)N3CCOCC3)CC2)cc1C,2.05% (inactive),–
CCn1c(C)nc2cc(C(=O)N/N=C/c3cccc(O)c3O)ccc21,-0.82% (inactive),–
COc1ccc(/C=N/NC(=O)c2cc(C)n(-c3ccccc3)c2C)cc1OC,-10.9% (inactive),–
CCn1c(C)nc2cc(C(=O)N/N=C/c3cccc(OC)c3O)ccc21,-3.68% (inactive),–
O=C(CCN1CCN(c2ccccc2)CC1)N/N=C/c1ccccc1O,-10.4% (inactive),–
Cc1cc(/C=N/NC(=O)c2ccccc2F)c(C)n1-c1ccccc1,-8.18% (inactive),–
COc1ccc(/C=N/NC(=O)CCN2CCN(c3ccccc3)CC2)c(OC)c1OC,-0.66% (inactive),–
O=C(CCc1ccc(S(=O)(=O)N2CCOCC2)cc1)N/N=C/c1ccc(F)cc1F,-6.07% (inactive),–
O=C(CCc1ccc(S(=O)(=O)N2CCOCC2)cc1)N/N=C/c1cccc(O)c1,-1.28% (inactive),–
CCOC(=O)CN1C(=O)N[C@@H](c2cccs2)C(C(=O)OC)=C1C,-0.8% (inactive),–
Cn1ccnc1C(=O)c1cc(SCC(=O)NC2CC2)nc2ccccc12,0.73% (inactive),–
O=C(NCc1nnnn1-c1ccc(F)cc1)c1cc2ccccc2o1,9.89% (inactive),–
CCCCCCCCN1[C@@H](CC(=O)OCC)c2cc(C(F)(F)F)ccc2S1(=O)=O,-6.14% (inactive),–
CC(C)COc1cccc(C(=O)N(C)CC(=O)Nc2cccc3ccccc23)c1,-6.94% (inactive),–
Cc1cccc(CC(=O)Nc2ccon2)c1,-7.18% (inactive),1.51%
NS(=O)(=O)c1ccc(N/N=C/c2ccccc2C(=O)O)c([N+](=O)[O-])c1,4.52% (inactive),–
COc1cc(/C=N/Nc2ccc([N+](=O)[O-])cc2S(=O)(=O)N2CCOCC2)cc(OC)c1OC,-2.58% (inactive),–
O=[N+]([O-])c1ccc(N/N=C/c2cccc(O)c2O)c(S(=O)(=O)N2CCOCC2)c1,6.18% (inactive),–
NS(=O)(=O)c1ccc(N/N=C/c2ccc(O)cc2O)c([N+](=O)[O-])c1,27.2% (inactive),–
Cc1c(OCC(=O)N2CCC(C(N)=O)CC2)ccc2c3c(c(=O)oc12)CCCC3,-4.35% (inactive),–

Compound,inhibition,inhibition [1]
CCOCCCNC(=O)CCc1nnc2n(CCC(C)C)c(=O)c3ccccc3n12,-4.57% (inactive),–
CCOc1cc(NC(=S)NCCCN2CCOCC2)c(OCC)cc1NC(=O)C1CCCCC1,-10.9% (inactive),–
CC(=O)Nc1ccc2c(c1)CCc1ccccc1-2,-9.7% (inactive),–
O=C(O)CCCc1ccc2c(c1)CCc1ccccc1-2,-0.8% (inactive),–
CCN(CC(=O)NCc1cccs1)S(=O)(=O)c1ccccc1Cl,0% (inactive),–
O=C(NCc1ccncc1)C(=O)NCC1OCCN1S(=O)(=O)c1ccc(F)cc1 (configuration not stated),-3.87% (inactive),–
CCC(COC(C)=O)Nc1nc2c([nH]1)c(=O)n(C)c(=O)n2C (configuration not stated),9.2% (inactive),–
COC(=O)c1sc2ccccc2c1N,-9.74% (inactive),–
COC(=O)C1=C(C(=O)OC)C(c2cc([N+](=O)[O-])ccc2O)c2sc(=O)[nH]c2S1 (configuration not stated),-1.58% (inactive),–
COC(=O)C1=C(C(=O)OC)C(c2ccc(OC)c(OC)c2)c2sc(=O)[nH]c2S1 (configuration not stated),18% (inactive),–
COC(=O)c1cc(OC)nc2ccc(Br)cc12,4.64% (inactive),–
Cc1ccnc(NC(=O)C2CCCN(c3ncnc4c3nc3n4CCCCC3)C2)c1 (configuration not stated),0.45% (inactive),–
CCOc1cc(/C=N/NC(=O)CSc2nnc(C)s2)ccc1OCc1ccccc1Cl,8.09% (inactive),–
COc1ccc(/C=N/N=C2/NC(=O)C(CC(=O)O)S2)cc1OCc1ccc(Cl)cc1 (configuration not stated),13.3% (inactive),–
COc1cc(/C=N/NC(=O)CC2(C)OCCCO2)ccc1OCc1ccc(Cl)cc1Cl,-4.47% (inactive),–
COc1cc(/C=N/N=C2/NC(=O)C(CC(=O)O)S2)ccc1OCc1ccc(Cl)cc1 (configuration not stated),16.7% (inactive),–
COc1ccc(/C=N/N=C2/NC(=O)C(CC(=O)O)S2)cc1OCc1ccccc1Cl (configuration not stated),17.8% (inactive),–
CCOc1cc(/C=N/N=C2/NC(=O)C(CC(=O)O)S2)ccc1OCc1ccc(Cl)cc1Cl (configuration not stated),25.1% (inactive),–
O=C1CCc2nc3ccccc3c(=O)n2N1,-1.38% (inactive),–
COc1cccc(C(CNc2ccc(S(=O)(=O)N3CCN(C)CC3)cc2[N+](=O)[O-])N(C)C)c1 (configuration not stated),2.89% (inactive),–
